B2AR arrestin: agonists driving beta-arrestin recruitment to human beta2-adrenergic receptor. P07550. beta-arrestin recruitment to beta2AR, cell-based reporter. Potency, µM (titrated, usually from 46.1 µM), inactives show top-dose activation, actives largely listed as activators. 330,000 compounds, 0.02% hits. AID 492947;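 note: potency is the fitted concentration of half-maximal effect; 0% = DMSO controls and full agonism = EC100 isoproterenol or metaproterenol; nearly all actives have a fitted effect of over 65% in size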
D3 ag: activates the human D3 dopamine receptor. P35462. D3R DiscoveRx beta-arrestin cells, luminescence, 90 min. max activation, %. 410,000 compounds, 0.58% hits; in the data active = max activation above about 30%; note: 0% is about no effect
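Agonist mode: compounds and dopamine controls were applied to plated cells for 90 min at 37 degrees C after an overnight attachment at 1500 cells/well. Luminescent read-out followed 30 - 60 minutes at room temperature with DiscoveRx detection reagent.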
IDH1 R132H inh: human IDH1 R132H inhibition; 390,000 compounds, 0.093% hits; IDH1-R132H enzyme, NADPH consumption, diaphorase/resazurin fluorescence; Potency, µM (series often up to 76.6 µM), for inactives: at the top dose activity change, negative = inhibition, usual class: inhibitors; note: potency is the fitted concentration of half-maximal effect; % is set by controls: 0 for no effect and ±100 for the full control effect; nearly all actives have a fitted effect of over 65% in size
Target sequence (O75874 whole entry R132H, stated change not applied): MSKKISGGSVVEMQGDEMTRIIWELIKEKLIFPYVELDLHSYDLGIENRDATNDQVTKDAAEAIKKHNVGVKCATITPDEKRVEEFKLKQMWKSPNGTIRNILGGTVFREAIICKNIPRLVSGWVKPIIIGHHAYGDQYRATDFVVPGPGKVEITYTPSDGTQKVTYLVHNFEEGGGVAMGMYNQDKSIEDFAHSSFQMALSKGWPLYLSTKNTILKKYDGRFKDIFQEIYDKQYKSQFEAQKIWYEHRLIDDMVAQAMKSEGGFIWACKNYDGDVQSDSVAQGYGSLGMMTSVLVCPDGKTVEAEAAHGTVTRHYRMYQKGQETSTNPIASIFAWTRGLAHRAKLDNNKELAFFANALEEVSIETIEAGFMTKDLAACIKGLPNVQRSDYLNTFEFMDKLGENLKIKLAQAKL
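IDH1-R132H (0.5 ug/mL) preincubated 30 min with compound, then NADPH (0.016 mM) and alpha-KG (2 mM) added; 80 min at RT, pH 7.5. Remaining NADPH coupled via diaphorase/resazurin to fluorescence (540/590 nm); concentration-response curves normalized to no-enzyme control.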
DRD3 antagonist: blocks the human D3 dopamine receptor | D3R cells, DiscoveRx beta-arrestin luminescence, antagonist mode; active compounds read low | 360,000 compounds, 2.5% hits | P35462 | max response, negative = inhibition, % | AID 652054; in the data active = max response below about -50%; inconclusive = no clear call, values can overlap the other calls; note: % is set by controls: 0 for no effect and ±100 for the full control effect
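Cells plated overnight at 1500 cells/well, then exposed to library compounds with dopamine controls for 90 minutes at 37 degrees C. DiscoveRx reagent added for 30–60 minutes at room temperature; luminescence read, quantitative HTS format.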
a7 integrin act: activators of alpha7 integrin expression for muscular dystrophy; alpha7betagal myoblasts, beta-gal FDG fluorescence, 48 h; Potency, µM (series often up to 38.3 µM), without a hit: top-dose activation, actives largely listed as activators; 350,000 compounds, 0.064% hits;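 note: potency is the fitted concentration of half-maximal effect; 100% = response of the positive control SU9516; nearly all actives have a fitted effect of over 60% in size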
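Alpha7betagal+/- myoblasts (passage 13) were plated 16-24 hr, then exposed to compounds (1:260 dilution of DMSO stock) for 48 hours at 37C. After MPER lysis, β-galactosidase reporter activity was read as FDG fluorescence (ex 480/em 540) after 30 minutes.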
The depositor's hits bear a star; ? = inconclusive; nt = no result given; [ ] = another dose, or the depositor's remark. Shown are actives, neighbours in structure and some others; about 2.9% of the full set was active somewhere. Unless noted, calls come from the whole dose curve; as a rule, active = well fitted curve in the direction sought with a large enough effect; inconclusive = small, poorly fitted or top-dose-only effect, or another doubt; inactive = no such curve, though single readings can be large; an effect the other way counts as inactive or inconclusive.

SMILES	B2AR arrestin	D3 ag	IDH1 R132H inh	DRD3 antagonist	a7 integrin act
Cn1c(=O)[nH]c(=O)c2c1nc([N+](=O)[O-])n2Cc1ccccc1	-0.1%	-27.2	-3.3%	-81.7*	-67.9%
CCOC(=O)N1CCN(C(=O)CN(c2ccc(C)cc2C)S(=O)(=O)c2ccccc2)CC1	nt	1.9	0.4%	nt	nt
CC1CCN(S(=O)(=O)c2ccc3c(c2)c(=O)c(C(=O)NCc2ccc(Cl)cc2)cn3C)CC1	nt	-21.8	12.0%	nt	nt
CCOc1cc(C(=O)Nc2ccc(-c3nc4ccccc4s3)cc2Cl)cc(OCC)c1OCC	nt	-3.7	12.1%	nt	nt
COc1ccc(-c2nc(-c3ccccc3)nc(N3CCN(C)CC3)c2C#N)cc1	-0.8%	-11.7	2.1%	-85.3*	0.7%
COc1ccc(SCC(=O)Nc2ccc(N3CCN(C)CC3)c(F)c2)cc1	-0.1%	-15.3	-0.9%	-56.1*	-14.8%
c1ccc(C2CCC(N3CCN(c4ccccc4)CC3)CC2)cc1 (configuration not stated)	-0.5%	-6.3	5.8%	-52.2*	-2.7%
Cc1ccc(CNC(=O)c2cc3c(=O)n4cccc(C)c4nc3s2)cc1	nt	-7.7	nt	nt	nt
CC(=O)c1cccc(NC(=O)CN2C(=O)COc3ccc(Cl)cc32)c1	0.2%	-11.2	0.1%	-94.5*	35.1%
CCN(CC)CCN(C(=O)c1ccc(C(=O)c2ccccc2)cc1)c1nc2cc3c(cc2s1)OCO3	-0.3%	-15.7	3.5%	-6.3	15.9%
O=c1cc(CN2CCN(C/C=C/c3ccccc3)CC2)c2cc(O)ccc2o1	3.6%	-11.4	3.0%	-62.5*	-41.1%
Cc1ccc(C2=Nn3c(COc4ccc(Cl)cc4)nnc3SC2CC(=O)O)cc1 (configuration not stated)	0.4%	32.5*	-6.1%	-3.3	-49.1%
CCOC(=O)c1cc(CC)sc1NC(=O)c1ccc(N2C(=O)CCC2=O)cc1	0.2%	50.5*	0.9%	17.2	-6.2%
Cc1ccc2c(c1)c1c(c(=O)n(-c3ccccc3C)c(=O)n1CC(=O)NCc1ccccc1)n2C	nt	0.2	8.0%	nt	nt
Oc1c(Cl)cc(Cl)cc1C=Nc1ccc2c(c1)OCCO2	0.1%	-18.0	9.1%	-51.6*	-28.6%
CCOC(=O)Cc1nn(Cc2nc(-c3ccc(C#N)cc3)cs2)c(=O)c2ccccc12	0.1%	30.5*	6.6%	18.7	-1.1%
CCN(CC)CCOC(=O)c1c(C)oc2ccc(O)cc12	-0.4%	-15.3	0.1%	-71.6*	6.3%
Cc1cccc(NC(=O)CSc2nc(=O)n(Cc3cccnc3)c3c2CCC3)c1	nt	4.3	-1.3%	nt	nt
Nc1nc(-c2ccccc2)c(N=Nc2ccccc2Cl)s1	-0.3%	-7.9	7.2%	-59.4*	-36.6%
CNC(=O)c1[nH]cnc1C(=O)N[C@@H](C)C(=O)OCc1ccccc1	0.5%	34.6*	12.8%	35.2	-10.6%
C=CCn1c(SCC(=O)N2CCCC2=O)nc2sc(CC)cc2c1=O	-0.3%	11.9	-0.1%	62.1	-9.8%
C=CCN(CC=C)C(=S)NC(=O)c1ccc(-c2ccccc2)cc1	-0.1%	1.5	0.4%	-14.5	-31.6%
O=C(NC(c1ccc(F)cc1)c1ccc2ccccc2n1)C1CCN(CCOc2ccc(Cl)cc2)CC1 (configuration not stated)	nt	-24.1	nt	-117.9*	nt
O=[N+]([O-])c1ccc(C(O)C23CN4CN(CN(C4)C2)C3)cc1 (configuration not stated)	-0.2%	4.9	0.2%	-68.5*	20.3%
COc1ccc(NC2=NC3(CCCCC3)N=C(N)N2)cc1	0.5%	-0.3	7.8%	-13.0	-4.0%
SMILES	B2AR arrestin	D3 ag	IDH1 R132H inh	DRD3 antagonist	a7 integrin act
COc1ccccc1C(=O)NNC(=S)NC(=O)c1cccs1	0.1%	nt	nt	nt	nt
Cc1nn(-c2ccccc2)c2[nH]c(=O)c(CNCc3ccc4c(c3)OCO4)cc12	-0.5%	2.7	9.0%	-64.8*	6.6%
COc1ccccc1-c1nn(CCC(=O)Nc2ccccc2)c2nc(C)cc(C)c12	nt	-14.2	20.7%	nt	nt
CC(CN1CCCCC1)OC(=O)C(C)(c1ccccc1)c1ccccc1 (configuration not stated)	0.1%	-5.1	5.7%	-53.3*	-48.9%
CC(C)NCCOc1cccc(Br)c1	-0.3%	-1.6	8.1%	-74.8*	1.0%
O/N=C/c1cc2ccccc2n1Cc1ccccc1F	0.3%	-4.9	-9.4%	-53.1*	-19.1%
Cc1cc(/C=N/O)c(C)n1-c1ccc(Br)cc1	-0.4%	-12.2	5.9%	-12.7	15.0%
CCC1CCCN1Cn1cnc2c([nH]c3ccc(OC)cc32)c1=O (configuration not stated)	-0.2%	-8.2	8.4%	-72.8*	7.9%
CC(OC(=O)c1cc(-c2cccnc2)nc2ccccc12)C(=O)Nc1ccc2ccccc2c1 (configuration not stated)	-0.1%	-17.1	5.6%	19.3	1.12µM*
O=C(NCCN1CCOCC1)c1csc2c1CCCCC2	0.0%	16.0	1.5%	-52.1*	-9.7%
COc1ccc(N2C(=O)C3CC(C)=C(C)CC3C2=O)c(OC)c1 (configuration not stated)	0.1%	2.3	1.0%	-15.8	19.5%
CCC(Sc1nc2nccnc2c(=O)n1Cc1ccc(F)cc1)C(=O)NC1CCCCC1 (configuration not stated)	nt	8.1	-2.5%	nt	nt
CCC(CC)C(=O)Nc1ccc2nc(SCC(=O)N3CCCC3)sc2c1	nt	4.2	0.0%	nt	nt
Cc1ccc(NC(=O)CCn2c(=O)c3cccn3c3ccccc32)cc1Cl	nt	-24.1	16.2%	nt	nt
CC(C)Cc1nn2cc(-c3cccc(Br)c3)nc2s1	nt	65.8*	22.8%	nt	nt
CN1/C(=C\C=C2/C(=O)Oc3ccccc3C2=O)C(C)(C)c2ccccc21	-0.2%	-2.6	36.9µM*	9.6	-8.7%
CCc1cccc(NC(=O)C(Cc2ccccc2)n2cccc2)c1 (configuration not stated)	nt	-8.1	-1.3%	nt	nt
O=[N+]([O-])c1ccc(CN2CCN(Cc3c[nH]c4ccccc34)CC2)cc1	0.1%	-22.9	-11.8%	?	-37.8%
CCOc1ccc(NC(=O)CCN2CCN(c3ccccc3F)CC2)cc1	-0.8%	12.5	4.7%	?	0.0%
COc1ccc(/C=C/c2nc(C#N)c(NCCc3ccccc3)o2)cc1OC	nt	-14.5	14.8%	nt	nt
O=C1OC2(c3ccccc31)c1cc(Br)c(O)c(Br)c1Oc1c2cc(Br)c(O)c1Br	nt	1.1	nt	nt	nt
COc1ccc2c(c1)c(CC(=O)OCC(=O)O)c(C)n2C(=O)c1ccc(Cl)cc1	-1.1%	-2.1	-1.1%	-54.2*	nt
c1ccc2c(c1)nc1n2CCN1CCN1CCCC1	-0.7%	-35.9	-4.4%	-111.6*	-10.5%
